Compound activity deposited in PubChem BioAssay by National Center for Advancing Translational Sciences (NCATS).
A selection: hits, their analogues and other compounds. The true share with any hit is near 9.8%.
KDM4E inh – qHTS Assay for Inhibitors of Human Jumonji Domain Containing 2E (JMJD2E) | Lysine-specific demethylase 4E (Homo sapiens), B2RXH2 | JMJD2E catalytic domain, FDH-coupled NADH fluorescence (FDH is formaldehyde dehydrogenase) | Potency, µM (titrated, usually from 57.1 µM), without a hit: at the highest dose activity change, negative = inhibition, actives largely listed as inhibitors | AID 2147, 2009 | actives 1.6% (n = 230,000);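 note: potency is the fitted concentration of half-maximal effect; 0% = wells with enzyme and -100% = buffer wells without enzyme; nearly all actives have a fitted effect of over 50% in size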
Target sequence (B2RXH2 1-337 limits assumed): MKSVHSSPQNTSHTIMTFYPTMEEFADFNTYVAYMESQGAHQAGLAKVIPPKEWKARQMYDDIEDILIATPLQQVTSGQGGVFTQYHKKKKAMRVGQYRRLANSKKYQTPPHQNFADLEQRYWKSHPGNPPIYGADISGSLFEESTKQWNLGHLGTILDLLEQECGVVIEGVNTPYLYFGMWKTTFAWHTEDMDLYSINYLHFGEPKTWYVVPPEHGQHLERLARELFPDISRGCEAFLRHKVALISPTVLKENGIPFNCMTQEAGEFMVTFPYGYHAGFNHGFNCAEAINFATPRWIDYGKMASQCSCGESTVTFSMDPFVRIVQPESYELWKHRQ
HTT cytoprotect – qHTS Multiplex Assay to Identify Dual Action Probes in a Cell Model of Huntington: Cytoprotection (ATP) | PC12 HTT-Q103 induced, cytoprotection, ATP luminescence, 40 h | Potency, µM (doses to about 56.4 µM), without a hit: cytoprotection (ATP increase), hits mostly activators | actives 0.14% (n = 230,000); active = well fitted curve in the direction sought with a large enough effect; inconclusive = small, poorly fitted or top-dose-only effect, or another doubt; inactive = no such curve, though single readings can be large; an effect the other way counts as inactive or inconclusive; note: potency is the fitted concentration of half-maximal effect; % of control where 0% means no effect; nearly all actives have a fitted effect of over 45% in size
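PC12 cells stably carrying ecdysone-inducible Htt exon 1 (Q103)–GFP were induced with 100 nM tebufenozide (final) alongside library compounds in a dose series. Cytoprotection was scored as retained ATP by ATPlite luminescence.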
ALDH1A1 inh – qHTS Assay for Inhibitors of Aldehyde Dehydrogenase 1 (ALDH1A1). Aldehyde dehydrogenase 1A1 (Homo sapiens), P00352. Purified ALDH1A1, NADH fluorescence, propionaldehyde substrate. Potency, µM (series often up to 75.3 µM), for inactives: at the top dose activity, negative = inhibition, hits mostly inhibitors. actives 7.3% (n = 220,000). AID 1030, 2008;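 note: potency is the fitted concentration of half-maximal effect; plate controls were no enzyme wells and a reference inhibitor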
CBFb-RUNX1 inh – qHTS Assay for Compounds Blocking the Interaction Between CBF-beta and RUNX1 for the Treatment of Acute Myeloid Leukemia. Runt-related transcription factor 1 (Homo sapiens) + Core-binding factor subunit beta …. AlphaScreen CBFb-His/RUNX1-biotin binding, biochemical. Potency, µM (highest dose often 59.8 µM), inactives show at the highest dose activity, negative = inhibition, hits mostly inhibitors. 230,000 tested, under 10 active. AID 1477, 2009; active = well fitted curve in the direction sought with a large enough effect; inconclusive = small, poorly fitted or top-dose-only effect, or another doubt; inactive = no such curve, though single readings can be large; an effect the other way counts as inactive or inconclusive; note: % of control where 0% means no effect
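CBFb-His/RUNX1-biotin, 30 nM each, preincubated 20 min RT; compound 15 min RT; Ni + streptavidin beads 50 ng each, 90 min RT; AlphaScreen read.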
HTT aggregate – qHTS Multiplex Assay to Identify Dual Action Probes in a Cell Model of Huntington: Aggregate Formation (GFP). PC12 HttQ103-GFP aggregates, Acumen cytometry, 40 h. Potency, µM (top dose mostly 46.1 µM), for the others: top-dose activity change, negative = inhibition, hits mostly inhibitors. actives 1.1% (n = 220,000). AID 1688, 2009; active = well fitted curve in the direction sought with a large enough effect; inconclusive = small, poorly fitted or top-dose-only effect, or another doubt; inactive = no such curve, though single readings can be large; an effect the other way counts as inactive or inconclusive; note: potency is the fitted concentration of half-maximal effect; % is set by controls: 0 for no effect and ±100 for the full control effect; nearly all actives have a fitted effect of over 60% in size
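Quantitative HTS on tebufenozide-induced (100 nM) PC12 cells stably expressing polyQ103 Huntingtin exon 1–GFP. Reduction of bright GFP aggregates, detected by laser scanning cytometry after lysis, identified actives across the titration.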
HPGD inh – qHTS Assay for Inhibitors of HPGD (15-Hydroxyprostaglandin Dehydrogenase) | purified HPGD, NADH fluorescence kinetic, PGE2 substrate | actives 4.3% (n = 150,000) | Potency, µM, for the others: at the highest dose activity change, negative = inhibition, hits mostly inhibitors; note: potency is the fitted concentration of half-maximal effect; % is set by controls: 0 for no effect and ±100 for the full control effect
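20 nM HPGD preincubated 15 min at room temperature with compound in 50 mM Tris-HCl pH 8, 0.01% Tween 20. Started with 1 mM NAD+ and 30 uM prostaglandin E2; NADH fluorescence (360/450 nm) read 5 times over 30-s intervals, last minus first.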
An asterisk follows results filed as active; [ ] = remark or other dose. Unless noted, calls come from the whole dose curve; as a rule, active = well fitted inhibition curve with a large enough effect (not every such curve was filed as active); inconclusive = small, poorly fitted or top-dose-only effect, or another doubt; inactive = no such curve, though single readings can be large or run the other way.

Cc1ccc(N2C(=O)CC(N(CCc3ccccc3)C(=S)Nc3ccc(N(C)C)cc3)C2=O)cc1 (stereo not drawn) was read as KDM4E inh -18.6%, HTT cytoprotect -45.2%, ALDH1A1 inh 28.2µM*, CBFb-RUNX1 inh -30.0%, HTT aggregate -26.0% and HPGD inh -15.1%.
CC(C)(C)C(=O)NCC12C=CC(O1)C1C(=O)N(c3ccccc3)C(=O)C12 (stereo not drawn) was read as KDM4E inh 11.8%, HTT cytoprotect 6.0%[10 µM], ALDH1A1 inh 1.41µM*, CBFb-RUNX1 inh -0.4%, HTT aggregate inconclusive and HPGD inh 20µM*.
`Cn1c(=O)[nH]c(=O)c2c1nc(SCCN1CCCCC1)n2CCCc1ccccc1` gave KDM4E inh -0.1%, HTT cytoprotect 6.1%[10 µM], ALDH1A1 inh inconclusive, CBFb-RUNX1 inh 3.6%, HTT aggregate -2.9% and HPGD inh 28.2µM*.
CC1Cc2ccccc2N1C(=O)Cn1c(=O)oc2cc(S(=O)(=O)NC3CCCC3)ccc21 (stereo not drawn) was read as KDM4E inh 3.3%, HTT cytoprotect 10.5%, ALDH1A1 inh 7.7%, CBFb-RUNX1 inh -0.5%, HTT aggregate -11.9% and HPGD inh 12.6µM*.
CCOc1ccc(S(=O)(=O)N(CC(=O)N/N=C/c2ccc(-c3ccc([N+](=O)[O-])cc3)o2)c2ccccc2)cc1 was read as KDM4E inh -20.4%, HTT cytoprotect -88.4%, ALDH1A1 inh 25.1µM*, CBFb-RUNX1 inh inconclusive, HTT aggregate -1.3% and HPGD inh -21.3%.
For COC(=O)[C@@]1(Cc2ccccc2)[C@H]2c3cc(C(=O)N4CCCC4)n(Cc4ccc(S(C)(=O)=O)cc4)c3C[C@H]2CN1C(=O)c1ccccc1 the results were KDM4E inh -0.2%, HTT cytoprotect 26.6%, ALDH1A1 inh -11.3%, CBFb-RUNX1 inh 6.3% and HPGD inh -4.1%.
`COC(=O)c1ccc(-n2nnnc2SCc2ccccc2OC)cc1` gave KDM4E inh -8.9%, HTT cytoprotect -0.5%, ALDH1A1 inh 14.1µM*, CBFb-RUNX1 inh 25.9%, HTT aggregate 27.1% and HPGD inh -23.5%.
COCCNC(=O)c1onc(CSc2ccncc2)c1C(=O)NCCOC was read as KDM4E inh 4.3%, HTT cytoprotect 29.5%[10 µM], CBFb-RUNX1 inh 6.6% and HTT aggregate -7.8%[9.22 µM].
For O=[N+]([O-])c1ccc(O)c(C=Nc2ccc3c(c2)OCO3)c1 the results were KDM4E inh -21.7%, HTT cytoprotect -9.4%[10 µM], ALDH1A1 inh inconclusive, CBFb-RUNX1 inh -7.6% and HTT aggregate -11.0%[9.22 µM].
Cc1noc(NS(=O)(=O)c2ccc(NC(=O)CSc3nc4c(cc3C#N)CCC4)cc2)c1C was read as KDM4E inh inconclusive, HTT cytoprotect -10.4%, ALDH1A1 inh inconclusive, CBFb-RUNX1 inh -0.9%, HTT aggregate 23.0% and HPGD inh 31.6µM*.
Screening Cc1ccc(N(CC(N)=O)C2SC(=O)NC2=O)cc1 (stereo not drawn) returned KDM4E inh 5.6%, HTT cytoprotect -7.2%[10 µM], ALDH1A1 inh inconclusive, CBFb-RUNX1 inh 5.6%, HTT aggregate -1.1% and HPGD inh -15.0%.
Screening Cc1cccc(-n2ccnc2CN2CCN(C(C)C)C(CCO)C2)c1 (stereo not drawn) returned KDM4E inh -2.2%, HTT cytoprotect 18.1%[10 µM], CBFb-RUNX1 inh -3.7% and HTT aggregate 23.9%[9.22 µM].
O=c1cc(N2CCCCC2)c(-c2ccccc2)nn1Cc1ccccc1 was read as KDM4E inh -0.4%, HTT cytoprotect -20.2%[10 µM], ALDH1A1 inh 15.8µM*, CBFb-RUNX1 inh -27.8% and HTT aggregate -18.7%.
